From PubChem
SMN2 splice enh – increases expression of the SMN2 splice variant; HEK293 SMN2-luciferase splicing reporter, luminescence, 30-36 h; Potency, µM (series often up to 46.1 µM), inactives show at the top dose activity change, positive = activation, most hits filed as activators; 210,000 tested, 2.8% active; AID 1458; also: % of control where 0% means no effect; nearly all actives have a fitted effect of over 55% in size
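HEK293 cells carry an SMN2 minigene-luciferase reporter in which exon 7 inclusion puts luciferase in frame. Cells were seeded at 2000 cells/well, attached for 10-12 hours, then exposed to compounds for 30-36 hours at 37C before ONE-Glo luminescence.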
NPC1 promoter act – NPC1 promoter activation; Huh7 NPC1 promoter luciferase reporter, 24 h; Potency, µM (highest dose often 9.22 µM), without a hit: top-dose activation, hits mostly activators; 320,000 tested, 2.4% active; AID 485313; also: % of control where 0% means no effect; nearly all actives have a fitted effect of over 60% in size
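Stable NPC1-promoter luciferase Huh7 line; cpd (DMSO) 24 h, 37 °C, 5% CO2; Amplite luciferase reagent 10 min RT; luminescence readout. qHTS format.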
FLuc counter – firefly luciferase modulation, counter-screen for miR-21 project; 360,000 tested, 6.9% active; purified FLuc, Km substrates, luminescence inhibition; Potency, µM (doses to about 57.5 µM), inactives show at the highest dose activity change, negative = inhibition, actives largely listed as inhibitors; AID 588342; P08659;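 also: plate controls were vehicle for no effect and reference inhibitor for full effect; nearly all actives have a fitted effect of over 55% in size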
Target sequence (P08659 whole entry, looked up): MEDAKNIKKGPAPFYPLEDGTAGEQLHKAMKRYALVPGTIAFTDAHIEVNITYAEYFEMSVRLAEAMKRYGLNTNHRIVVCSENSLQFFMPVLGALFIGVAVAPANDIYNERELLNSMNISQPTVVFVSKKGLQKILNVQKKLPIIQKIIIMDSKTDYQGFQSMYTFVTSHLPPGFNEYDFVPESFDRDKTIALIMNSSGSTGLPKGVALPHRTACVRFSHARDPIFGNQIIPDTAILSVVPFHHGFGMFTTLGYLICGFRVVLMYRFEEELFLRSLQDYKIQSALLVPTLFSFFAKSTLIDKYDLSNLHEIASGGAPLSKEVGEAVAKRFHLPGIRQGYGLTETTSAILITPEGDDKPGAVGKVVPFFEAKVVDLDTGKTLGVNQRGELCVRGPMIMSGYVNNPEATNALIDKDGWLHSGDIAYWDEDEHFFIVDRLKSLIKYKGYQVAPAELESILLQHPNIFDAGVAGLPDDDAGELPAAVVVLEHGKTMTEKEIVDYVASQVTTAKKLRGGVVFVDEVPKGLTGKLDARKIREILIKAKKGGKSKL
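Biochemical qHTS of compounds, final roughly 60 µM downward over six points, against 10 nM purified firefly luciferase using Km concentrations of substrates (10 uM D-luciferin, 10 uM ATP) in Tris acetate pH 7.5 buffer; luminescence output.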
ELG1 genotoxic – inducers of genotoxicity in HEK293T ELG1-luciferase cells | HEK293T ELG1-luciferase reporter, luminescence, 16 h | Potency, µM (series often up to 46 µM), without a hit: at the highest dose activity change, positive = activation, most hits filed as activators | 330,000 tested, 1.3% active; also: % of control where 0% means no effect; nearly all actives have a fitted effect of over 60% in size
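Genotoxicity was scored as increased ELG1-luciferase reporter signal, measured by ONE-Glo luminescence (30 min, room temperature). Compound or vehicle exposure of the HEK293T reporter cells lasted 16 hr at 37°C.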
Rab9 prom act – Rab9 promoter activation | Huh7 Rab9 promoter-luciferase reporter, luminescence, 24 h | Potency, µM (series often up to 9.22 µM), for inactives: at the highest dose activation, negative = inhibition, actives largely listed as activators | 320,000 tested, 2.8% active; also: % of control where 0% means no effect; nearly all actives have a fitted effect of over 60% in size
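Huh7 cells stably carrying a Rab9 promoter-luciferase reporter, 1500 cells per well in OP-MEM I with 10% FBS, treated with compound 24 hours at 37C. Luciferase activity read by luminescence after 10 minutes with Amplite reagent.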
* hit, by the source's call; ? = inconclusive; . = no result given; [ ] = remark or other dose. An excerpt weighted towards active compounds, which were near 7.4% of everything screened. Calls follow the shape of the dose curve; as a rule, active = well fitted curve in the direction sought with a large enough effect; inconclusive = small, poorly fitted or top-dose-only effect, or another doubt; inactive = no such curve, though single readings can be large; an effect the other way counts as inactive or inconclusive. Potency is read from the fitted curve at half-maximal effect.

SMILES	SMN2 splice enh	NPC1 promoter act	FLuc counter	ELG1 genotoxic	Rab9 prom act
COC(=O)c1ccc(CNC(=O)C2CCC(=O)N(CCCc3ccccc3)C2)cc1 (stereo not given)	.	1%	2%	0%	-6%
Cc1ccc(OCC(=O)Nc2ccccc2C(N)=O)cc1	.	2.5µM*	8.5µM*	?	2.8µM*
O=C(CSc1nnc(Nc2ccccc2)s1)Nc1cccc(S(=O)(=O)N2CCCCC2)c1	-22%	3%	12µM*	-1%	-5%
O=C(CN1C(=O)S/C(=C\c2ccc(C(=O)O)cc2)C1=O)Nc1ccccc1	.	-1%	-14%	-2%	3%
O=C(c1cc2cc(Cl)ccc2o1)N1CCCCCC1	.	?	2%	13%	4µM*
Cc1ccc(NC(=O)CSc2nnc(NC(=O)NC3CCCCC3)s2)cc1	.	.	0.95µM*	.	.
Cc1ccc(-c2nnc(SCC#CCOC(=O)c3ccco3)o2)cc1	-2%	5%	17µM*	?	?
CC(=O)N1CCc2cc(S(=O)(=O)NC(Cc3ccccc3)C(=O)Nc3ccc(Cl)cc3)ccc21 (stereo not given)	-28%	.	4%	.	.
CCOc1ccccc1NC(=O)c1ccc2c(Cl)c3c(nc2c1)CCCC3	-2%	.	2.7µM*	.	.
O=C(NCc1ccccc1)c1csc(-c2cccnc2)n1	.	12%	-2%	-16%	1%
CN(C(=O)c1ccc2nc(N)sc2c1)c1ccccc1	.	0%	-2%	-1%	1%
Cc1oc2c(cc(NS(=O)(=O)c3ccc(Cl)cc3)c3ccccc32)c1C(=O)OCc1ccccc1	11%	.	-19%	.	.
NS(=O)(=O)c1ccc2nc(NC(=O)c3ccc4c(c3)OCCO4)sc2c1	.	-5%	-7%	3%	3%
CCN(CC)CCCNC(=S)Nc1ccc(Br)cc1	.	?	11µM*	23µM*	?
CCc1ccc(-c2nc(CCl)cs2)cc1	.	?	3.8µM*	?	?
CCc1ccccc1NC(=O)CCS(=O)(=O)c1cccc2nonc12	-3%	.	0%	.	.
COc1ccc(C(=O)Nc2ccc3nc(SCC(=O)N4CCOCC4)sc3c2)cc1	.	.	-7%	.	.
O=C(O)CNS(=O)(=O)c1cccc(Cl)c1	.	1%	2%	0%	-2%
CCC(=O)Nc1nc2ccc(NC(C)=O)cc2s1	18%	24%	?	?	?
COc1ccc(OC)c(NC(=O)Nc2nnc(N3CCC(C)CC3)s2)c1	-10%	0%	24µM*	3%	-3%
CCOC(=O)N1CCN(C(=O)c2ccc3nc(N4CCCCC4)sc3c2)CC1	14%	21%	-15%	-1%	14%
Nc1ccc(-c2cc(N)n(-c3ccccc3)n2)cc1	?	0%	?	9%	?
CC(C(=O)NCc1ccccc1)n1cc([N+](=O)[O-])cn1 (stereo not given)	.	1%	-2%	3%	3%
O=C1OC(Nc2nc3ccccc3s2)c2ccccc21 (stereo not given)	-16%	-4%	11µM*	0%	7%
O=C(CSc1nnc(NC2CCCCC2)s1)Nc1ccc(N2CCOCC2)cc1	-13%	17%	13µM*	10%	14%
SMILES	SMN2 splice enh	NPC1 promoter act	FLuc counter	ELG1 genotoxic	Rab9 prom act
CC(=O)NCCC1CCCCN1C(=O)c1cc(COc2cc(C)ccc2C)on1 (stereo not given)	.	3.5µM*	17µM*	16µM*	2.2µM*
CCc1ccc(NC(=O)C(=O)NCc2ccccn2)cc1	.	?	19µM*	?	3.5µM*
CCc1ccc(OCc2nc(-c3ccc(OC)c(OC)c3)no2)c(Br)c1	-9%	.	-1%	.	.
COc1cccc(CSc2nc3ccncc3n2CC(=O)Nc2ccc(OC)c(OC)c2OC)c1	?	.	15µM*	.	.
Cn1c(C(=O)NCc2cccs2)cc2oc3ccccc3c21	4.5µM*	1%	13µM*	-2%	?
O=C(Nc1cccc(-c2nc3ncccc3o2)c1)c1sc2ccccc2c1Cl	-5%	?	1.3µM*	-1%	?
Cc1ccc(N2CCN(CCc3nc4cc(NC(=O)c5ccco5)ccc4n3C)CC2)cc1	-32%	-2%	-6%	-16%	1%
CC(C)(C)C(=O)O/N=C(\N)COc1cccc(Cl)c1	.	3%	17µM*	8%	-1%
O=C(/C=C/c1ccccc1Cl)Nc1ccccc1	.	?	0.76µM*	?	0.45µM*
CC(C)n1c(/C=C/c2ccccc2)nc2ccccc21	11µM*	?	2.4µM*	?	?
O=C(COc1ccccc1)Nc1nnc(-c2ccc(F)cc2)o1	.	-3%	0%	-9%	-3%
CN(Cc1ccccc1)C(=O)c1ccc2c(c1)N(Cc1ccccc1Cl)C(=O)c1ccccc1S2	.	.	5%	.	.
O=C(COC(=O)c1ccccc1Cl)NCCC1=CCCCC1	7%	3%	17µM*	15%	16%
Cc1ccc(/C=N/NC(=O)c2cc3c(s2)CCCC3)o1	.	3%	-19%	6%	1%
COc1ccccc1NC(=O)c1ncn(-c2ccccc2)n1	11µM*	.	?	.	.
COc1cc(OC)cc(C(=O)N=c2sc3ccccc3n2C)c1	10µM*	?	?	?	2.5µM*
Cc1cc(=O)oc2cc(OCC(=O)N3CC(=O)Nc4ccccc43)c(Cl)cc12	.	-3%	4%	5%	-4%
Cc1cc(=O)oc2c(C)c3occc3cc12	.	2%	-18%	-4%	-2%
CSc1ncccc1C(=O)Nc1nc2ccc(S(C)(=O)=O)cc2s1	9%	13%	21µM*	4%	28%
Cc1ccc(/C(C#N)=C\c2ccc(N3CCOCC3)o2)cc1	13µM*	4µM*	24µM*	18µM*	3.2µM*
CCOc1ccc(C(c2c(O)cc(C)n(CCOC)c2=O)N2CCN(c3ccc(F)cc3)CC2)cc1 (stereo not given)	.	.	-16%	.	.
CCOCCc1nn2c(=O)cc(COC(=O)c3ccc(NC(=O)c4cccs4)cc3)nc2s1	.	.	2%	.	.
O=C(COc1cccc(NC(=O)c2ccccc2)c1)c1ccccc1	.	-3%	15µM*	0%	-3%
Cc1ccccc1-c1nc2cc(Cl)ccc2c(=O)o1	.	-4%	-11%	0%	1%
COc1ccccc1Nc1cc(C(=O)NCc2cccs2)c2ccccc2n1	-42%	.	9.5µM*	.	.
SMILES	SMN2 splice enh	NPC1 promoter act	FLuc counter	ELG1 genotoxic	Rab9 prom act
COc1ccc(OC)c(/C=C2\SC(N3CCCCC3)=NC2=O)c1	.	21%	19µM*	0%	-5%
O=C(N/N=C/c1ccccc1OCc1ccccc1)c1cccs1	26%	9%	4.3µM*	13%	-4%
COc1ccc(NC(=O)C(NC(=O)/C=C\c2ccc3c(c2)OCO3)c2ccc(OC)cc2)cc1 (stereo not given)	-5%	.	-6%	.	.
O=C1CCCc2cc(S(=O)(=O)NCC3CCC(C(=O)NCc4ccc(F)cc4)CC3)ccc2N1 (stereo not given)	.	.	-8%	.	.
Cc1nn(-c2ccccc2)c(C)c1/C=N/NC(=O)CSc1nnc(SCc2ccccc2Cl)s1	?	?	6.7µM*	1%	26%
Cc1ccccc1NC(=S)NNC(=O)c1ccoc1C	-1%	?	-1%	4%	?
